Test results taken from PubChem BioAssay.
The source made the active and inactive calls.

Columns and labels:
Albumin (Bos taurus) = Albumin (Bos taurus) (UniProt P02769); assay: compounds binding labelled BSA control protein – biochemical, small-molecule microarray, Alexa647 label, 635/667 nm fluorescence, artefact control for SMM control protein annotation, profiling panel (AID 1118); conditions: BSA-A647 binding, fluorescence 635 nm, higher = more signal;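 also: score merges 667 nm emission intensity and signal-to-noise per printed compound spot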
[1] = probe aXIP binding to arrayed compounds – biochemical, NeuroSMM set, 635/667 nm fluorescence, primary screen (AID 1119); conditions: small-molecule microarray, higher = more signal, called active from +8 up or from −8 down;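 also: probe is the protein aXip251-270 applied at 1 µg/mL to compound-printed slides; binding of probe to printed compounds measured as 667 nm fluorescence plus signal to noise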
[2] = probe aNOTCH3 binding on compound microarray – biochemical, small-molecule microarray, 635/667 nm fluorescence, primary screen (AID 1120); conditions: higher = more signal;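 also: probe is a biotin-tagged antibody raised against NOTCH3 rather than NOTCH3 protein; score merges spot fluorescence near 667 nm with spot signal to noise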
[3] = probe aNOTCH2 binding on compound microarray – biochemical, small-molecule microarray, 635/667 nm fluorescence, primary screen (AID 1121); conditions: higher = more signal;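 also: score merges feature fluorescence read at 667 nm with its signal to noise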
[4] = target: Carbonic anhydrase 2 (Homo sapiens) (UniProt P00918); assay: compounds binding carbonic anhydrase 2 – biochemical, small-molecule microarray, Alexa647-labelled CAII, profiling panel (AID 1122); conditions: CAII-A647 binding fluorescence, higher = more signal
[5] = COS7 lysate on small-molecule microarray, probe aHis, 635 nm (AID 1123); conditions: COS7 cell lysate, fluorescence, higher = more signal;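 also: z-score combines 667nm fluorescence intensity with signal-to-noise per printed compound spot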
[6] = probe aLAP1 signal on lysate-treated microarray – cell lysate, small-molecule microarray, COS7 lysate, primary screen (AID 1124); conditions: probe aLAP1, fluorescence, higher = more signal;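 also: lysate comes from COS7 cells expressing LAP1 and is applied at 0.3 µg/mL; score merges spot fluorescence near 667 nm with signal-to-noise over triplicate slides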
Sam68 (KHDRBS1) = assay: compounds binding KHDRBS1 protein – biochemical, small-molecule microarray, 635 nm fluorescence, primary screen (AID 1125); conditions: higher = more signal;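 also: score merges 667 nm channel intensity with signal to noise over triplicate slides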
[7] = test system: Chordin-like protein 2 (CHRDL2); assay: compounds binding chordin-like 2 – biochemical, small-molecule microarray, 635 nm fluorescence, primary screen (AID 1126); conditions: fluorescence 635 nm, higher = more signal;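 also: printed compound slides probed with Chrdl2 protein at 4 µg/mL for 1 h at 4 C; score merges 667 nm emission intensity with signal to noise over three replicate slides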
[8] = target: Concanavalin-A (Canavalia ensiformis) (UniProt P02866); assay: compounds binding concanavalin A lectin – biochemical, small-molecule microarray, Alexa647 label, 635 nm, artefact control for SMM control protein annotation, primary screen (AID 1127); conditions: ConA-A647 binding fluorescence, higher = more signal;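 also: z combines 667 nm emission intensity with signal-to-noise across three replicate slides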
Sequence of Concanavalin-A (Canavalia ensiformis) (P02866 whole entry, looked up): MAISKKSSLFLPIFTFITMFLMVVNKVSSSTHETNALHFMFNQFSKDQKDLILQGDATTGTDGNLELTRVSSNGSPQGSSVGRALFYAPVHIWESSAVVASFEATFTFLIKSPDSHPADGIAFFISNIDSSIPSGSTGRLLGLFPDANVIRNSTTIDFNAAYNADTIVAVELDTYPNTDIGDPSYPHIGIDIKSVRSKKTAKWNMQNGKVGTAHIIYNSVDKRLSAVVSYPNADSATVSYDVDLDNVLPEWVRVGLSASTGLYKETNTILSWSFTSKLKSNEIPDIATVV

Sequence of Albumin (Bos taurus) (P02769 whole entry, looked up): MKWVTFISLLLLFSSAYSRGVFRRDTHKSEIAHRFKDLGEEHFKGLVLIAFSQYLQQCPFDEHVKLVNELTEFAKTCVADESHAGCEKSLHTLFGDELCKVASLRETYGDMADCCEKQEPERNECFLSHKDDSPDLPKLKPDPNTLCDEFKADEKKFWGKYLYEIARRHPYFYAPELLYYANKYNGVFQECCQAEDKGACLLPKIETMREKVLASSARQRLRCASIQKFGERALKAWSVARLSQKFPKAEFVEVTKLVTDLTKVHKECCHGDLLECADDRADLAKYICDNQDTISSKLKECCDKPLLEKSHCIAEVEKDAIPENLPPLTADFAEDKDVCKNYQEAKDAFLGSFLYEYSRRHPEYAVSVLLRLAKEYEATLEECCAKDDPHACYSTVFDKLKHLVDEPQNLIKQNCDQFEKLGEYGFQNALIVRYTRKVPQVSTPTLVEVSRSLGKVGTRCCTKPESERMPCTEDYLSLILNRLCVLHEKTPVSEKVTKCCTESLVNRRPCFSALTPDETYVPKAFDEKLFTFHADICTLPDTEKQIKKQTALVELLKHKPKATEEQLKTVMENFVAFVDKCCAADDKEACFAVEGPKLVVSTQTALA

SMILES	composite z-score (Albumin (Bos taurus))	composite Z-score [1]	composite z-score [2]	composite z-score [3]	composite z-score [4]	composite z-score [5]	composite z-score [6]	composite z-score (Sam68 (KHDRBS1))	composite z-score [7]	composite z-score [8]
COCCCNC(=O)[C@]1(Cc2ccccc2)N=C(c2ccc(OCCCO)cc2)O[C@@H]1c1ccccc1N=[N+]=[N-]	0.855	0.454 (inactive)	0.0999	-0.106	0.502	0.0137	0.287	1.29	-0.26	1.1
CCCN1C(=O)[C@@H]2Cc3c([nH]c4ccccc34)[C@@H](c3cccc(O)c3)N2C1=O	-0.17	-0.12 (inactive)	-0.0967	-0.0859	-0.112	0.207	1.36	0.65	0.426	0.46
COCCOC(=O)N1C(=O)[C@@]2(c3cc(C#Cc4ccc(OC)cc4)ccc31)[C@H](C(=O)N1CCc3cc(OC)c(OC)cc3C1)[C@H]1C(=O)O[C@H](c3ccccc3)[C@H](c3ccccc3)N1[C@@H]2c1ccc(O)cc1	-0.237	-0.0164 (inactive)	0.436	0.357	0.282	0.853	0.844	1.28	0.805	1.16
C=C(C(=O)CC[C@H](OC(=O)c1cccnc1)c1ccc(OCCO)cc1)C(C)C	0.335	-0.496 (inactive)	0.0571	-0.105	0.695	0.706	0.296	1.13	0.274	1.12
C=CCOC(=O)[C@H]1[C@@H]2C(=O)O[C@@H](c3ccccc3)[C@@H](c3ccccc3)N2[C@@H](c2ccc(OCCOC(=O)[C@H]3C[C@H]4C(=O)N[C@@H](CCCCN(C)C)C(=O)N4[C@H]3c3ccc(O)cc3)cc2)[C@]12C(=O)Nc1ccccc12	-0.144	-0.168 (inactive)	0.272	-0.185	0.415	1.48	0.0568	1.29	1.21	1.1
OCCCC1=CC(c2cccs2)N(Cc2cccc(OC(F)(F)F)c2)CC1 (stereo not given)	0.659	-0.0774 (inactive)	-0.147	0.072	0.389	0.0426	0.144	-0.184	-0.258	-0.659
COCCOC(=O)N1C(=O)[C@@]2(c3cc(C#CCNC(N)=O)ccc31)[C@H](C(=O)N1CCCCCCC1)[C@H]1C(=O)O[C@H](c3ccccc3)[C@H](c3ccccc3)N1[C@@H]2c1ccc(OCCO)cc1	0.27	0.32 (inactive)	0.331	0.0245	0.244	0.46	1.32	0.653	0.298	0.979
O=C1O[C@H](c2ccccc2)[C@H](c2ccccc2)N2[C@H]1[C@@H](C(=O)N1CCCCCCC1)[C@]1(C(=O)Nc3ccccc31)[C@H]2c1ccc(O)cc1	0.052	8.41 (active)	2.34	1.24	0.764	4.65	1.65	1.31	1.71	1.17
CC[C@@H]1[C@@H]2C3C(=O)N(CC)C(=O)C3CC(=O)[C@@H]2[C@H](c2ccc(C)cc2)N1S(=O)(=O)c1ccc(C)cc1 (stereo not given in full)	0.701	-0.304 (inactive)	0.0077	0.131	0.749	2.61	1.64	1.34	-0.337	0.876
COCCOC(=O)N1C(=O)[C@@]2(c3cc(C#CCC(C(=O)OC)C(=O)OC)ccc31)[C@H](c1ccc(OCCO)cc1)N1[C@H](c3ccccc3)[C@H](c3ccccc3)OC(=O)[C@H]1[C@@H]2C(N)=O	0.84	0.674 (inactive)	-0.0077	0.0264	0.57	2.82	1.02	1.29	0.474	1.15
O=c1c2ccc(Br)cc2nc(-c2ccccc2)n1Cc1cccc(O)c1	0.757	0.906 (inactive)	0.103	0.138	0.711	1.46	1.3	0.772	0.182	0.988
COc1cc2c(cc1OC)CN(C(=O)[C@@H]1[C@H]3C(=O)O[C@H](c4ccccc4)[C@H](c4ccccc4)N3[C@H](c3ccc(OCCO)cc3)[C@@]13C(=O)Nc1ccc(C#CCCO)cc13)CC2	0.379	1.29 (inactive)	0.81	-0.0669	0.428	2.92	0.364	1.3	0.703	1.02
CC(C)C[C@@H]1NC(=O)[C@@]23C(=O)N[C@@H](Cc4ccccc4)C2[C@H](C)[C@@]2(C)O[C@H]2C3/C=C/C/C=C\CNC(=O)[C@@H]2CCCN2C1=O (stereo not given in full)	0.777	0.572 (inactive)	-0.0026	-0.129	0.391	-0.351	0.339	-0.747	0.698	-0.838
CC(C)CNC(=O)[C@@]1(c2ccc([N+](=O)[O-])cc2)CC(=O)N(C(C)C)[C@@H]1c1ccc(CO)cc1	0.1	1 (inactive)	-0.273	-0.161	0.735	1.59	0.664	0.3	-2.39	0.0801
COc1ccc(C(=O)Nc2ccc(CN3C(=O)[C@]4(O[C@H](CCn5cc([C@H](O)c6ccccc6)nn5)[C@@H]([Si](C)(C)c5ccc(OC)cc5)[C@@H]4C)c4ccccc43)cc2)cc1	0.109	0.0958 (inactive)	0.0026	-0.132	0.52	0.891	-0.127	0.619	-0.313	-0.0974
NCCCCCCNC(=O)[C@H]1C[C@H]2C(=O)N3CCC[C@H]3C(=O)N2[C@H]1c1ccc(O)cc1	0.425	2.61 (inactive)	-0.0362	-0.201	0.722	0.307	0.597	0.644	0.777	0.998
COc1ccc([Si](C)(C)[C@@H]2[C@@H](CCO)O[C@]3(C(=O)N(Cc4ccccc4)c4ccc(N5C(=O)COc6ccccc65)cc43)[C@H]2C)cc1	0.187	0.685 (inactive)	-0.0077	-0.0731	0.426	0.841	0.719	0.929	-0.237	0.822
COCCOC(=O)N1C(=O)[C@@]2(c3cc(C#CCCO)ccc31)[C@H](C(=O)NC[C@H](O)c1ccccc1)[C@H]1C(=O)O[C@H](c3ccccc3)[C@H](c3ccccc3)N1[C@@H]2c1ccccc1OCCO	-0.919	0.427 (inactive)	0.252	0.177	0.0771	1.33	1.32	1.3	0.969	1.09
O=C1O[C@@H](c2ccccc2)[C@@H](c2ccccc2)N2[C@@H](c3ccc(O)cc3)[C@]3(C(=O)Nc4ccc(C#CC5(O)CCCCCC5)cc43)[C@@H](C(=O)N3CCN(c4ncccn4)CC3)[C@H]12	0.77	0.95 (inactive)	-0.0558	-0.123	0.604	1.87	0.333	1.31	-0.106	1.13
CN1C(=O)C2C=CC(C(O)COCc3ccccc3)N(Nc3ccccc3)C2C1=O (stereo not given)	0.898	-0.0217 (inactive)	0.348	-0.127	0.81	1.44	-0.0468	0.616	-0.142	0.479
COC(=O)C(CC#Cc1ccc2c(c1)[C@]1(C(=O)N2)[C@H](C(=O)N2CCc3cc(OC)c(OC)cc3C2)[C@H]2C(=O)O[C@H](c3ccccc3)[C@H](c3ccccc3)N2[C@@H]1c1ccc(O)cc1)C(=O)OC	-1.1	-0.0536 (inactive)	0.233	0.0273	0.326	1.64	-0.137	1.29	1.25	1.16
CC(C)NC(=O)[C@@]1(Cc2ccccc2I)c2ccccc2C(=O)N(Cc2ccccc2C(F)(F)F)[C@H]1c1ccc(CO)cc1	0.263	0.0307 (inactive)	0.059	0.0509	0.71	1.47	0.896	0.63	0.107	0.548
